Assay [1] deals with Estrogen receptor (Homo sapiens) (UniProt P03372). Description: qHTS assay to identify small molecule agonists of the estrogen receptor alpha (ER-alpha) signaling pathway in the presence of an antagonist (AID 1259383). Further: nearly all actives have a fitted effect of over 15% in size. Further: potency means the concentration at half of the fitted maximal effect. In outline:
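In VM7Luc4E2 cells, 4,000 per well, compounds at 15 concentrations were co-incubated 22hr at 37C with 10.0nM final ICI-182,780. Luminescence from the stably transfected 4×ERE-luciferase reporter was recorded 30min after ONE-Glo addition.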
(In qHTS, concentration-response curves come from the screen itself.)

Assay [2] is described as follows: qHTS assay to identify small molecule agonists or antagonists of the thyroid stimulating hormone receptor (TSHR) signaling pathway - wild type cell line counter screen (AID 1259384). In outline:
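Wild-type Hek293 cells, 800/well, 18 h at 37C, then compound with Ro20-1724 for 30 min RT. cAMP by HTRF (cAMP-d2/anti-cAMP cryptate), 1 h RT, fluorescence read. 15 concentrations, triplicates.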

For assay [3], the target named is Thyrotropin receptor (Homo sapiens) (UniProt P16473). Description: qHTS assay to identify small molecule antagonists of the thyroid stimulating hormone receptor (TSHR) signaling pathway (AID 1259385). Further: nearly all actives have a fitted effect of over 20% in size. In outline: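 TSHR-HEK293 cells (800/well) plated 18 h, then compounds with Ro20-1724 and TSH at 1.5 ng/mL final, 30 min at room temperature. cAMP quantified by HTRF (cAMP-d2/anti-cAMP-cryptate, 1 h); 15 concentrations in triplicate.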
Thyrotropin receptor (Homo sapiens), sequence (P16473 whole entry, looked up): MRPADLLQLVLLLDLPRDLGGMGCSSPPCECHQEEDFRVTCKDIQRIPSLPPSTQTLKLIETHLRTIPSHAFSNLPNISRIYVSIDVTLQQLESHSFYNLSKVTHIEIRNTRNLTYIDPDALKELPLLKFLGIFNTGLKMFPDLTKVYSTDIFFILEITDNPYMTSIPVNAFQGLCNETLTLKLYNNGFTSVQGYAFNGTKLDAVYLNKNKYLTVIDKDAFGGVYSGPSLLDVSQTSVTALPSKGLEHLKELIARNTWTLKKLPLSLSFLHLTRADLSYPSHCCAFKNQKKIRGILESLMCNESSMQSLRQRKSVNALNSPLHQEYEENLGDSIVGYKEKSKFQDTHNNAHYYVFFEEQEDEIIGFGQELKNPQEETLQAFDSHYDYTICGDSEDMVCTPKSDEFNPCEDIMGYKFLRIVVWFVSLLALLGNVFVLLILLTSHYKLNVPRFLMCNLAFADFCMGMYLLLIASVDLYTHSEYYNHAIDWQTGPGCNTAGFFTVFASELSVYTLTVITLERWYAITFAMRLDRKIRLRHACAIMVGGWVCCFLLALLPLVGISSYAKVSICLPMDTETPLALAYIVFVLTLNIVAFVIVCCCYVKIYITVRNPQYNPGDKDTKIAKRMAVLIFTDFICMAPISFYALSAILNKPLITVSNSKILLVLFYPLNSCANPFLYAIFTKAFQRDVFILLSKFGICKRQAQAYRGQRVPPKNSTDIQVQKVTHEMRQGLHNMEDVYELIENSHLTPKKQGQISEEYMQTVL

Assay [4] in a line: qHTS assay to identify small molecule agonists of the estrogen receptor alpha (ER-alpha) signaling pathway in the presence of an antagonist - cell viability counter screen (AID 1259386; active means well fitted curve in the direction sought with a large enough effect in the repeat runs; an effect the other way counts as inactive or inconclusive;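 further: series mostly up to about 92 µM; cells exposed to compounds for 22 h at 37 °C before the viability read; nearly all actives have a fitted effect of over 30% in size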). The procedure, abridged:
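Fluorescent CellTiter-Fluor viability signal from VM7Luc4E2 cells, with the reagent added during the final hour of a 22hr compound exposure at 37C in the presence of 10.0nM ICI-182,780.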

The target in assay [5] is Progesterone receptor (Homo sapiens) (UniProt P06401). Description: qHTS assay to identify small molecule agonists of the progesterone receptor (PR) signaling pathway (AID 1346784). Further: nearly all actives have a fitted effect of over 30% in size. Further: potency means the concentration at half of the fitted maximal effect. The procedure, abridged:
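Agonist qHTS: compounds pinned onto 3,000 PR-UAS-bla HEK 293T cells per well in charcoal-stripped serum medium, 16hr at 37C, then beta-lactamase activity measured by LiveBLAzer FRET fluorescence after 2 hours at room temperature.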

Assay [6] shares this target. Description: qHTS assay to identify small molecule antagonists of the progesterone receptor (PR) signaling pathway (AID 1346795; active means well fitted inhibition curve with a large enough effect in the signal ratio in the repeat runs, not every such curve was filed as active; the % refers to the signal ratio). The procedure, abridged:
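Antagonist mode with agonist R5020 at 1 nM final and 16 hr incubation at 37C. Reporter was beta-lactamase driven by UAS in HEK293T (PR-UAS-bla), 2% charcoal-stripped serum; signal from LiveBLAzer FRET substrate, 2 hr at room temperature.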

Assay [7] in a line: qHTS assay to identify small molecule antagonists of the progesterone receptor (PR) signaling pathway - cell viability counter screen (AID 1346798; active means well fitted curve in the direction sought with a large enough effect in the repeat runs; an effect the other way counts as inactive or inconclusive; further: series mostly up to about 92 µM; nearly all actives have a fitted effect of over 50% in size). The procedure, abridged: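 Cytotoxicity read as CellTiter-Glo luminescence (30 min, room temperature) in the same wells as the beta-lactamase readout. HEK293T PR-UAS-bla cells in charcoal-stripped 2% FBS received compound and R5020, then 16 h at 37C, 5% CO2.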

Assay [8] in a line: qHTS assay to identify small molecule agonists of the progesterone receptor (PR) signaling pathway - cell viability counter screen (AID 1346799). Further: nearly all actives have a fitted effect of over 45% in size. In outline:
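Cytotoxicity measured by CellTiter-Glo luminescence (30 min, RT) in the same wells as the PR beta-lactamase agonist read. Those HEK293T cells had 16 h compound treatment at 37 C in 2% charcoal-stripped FBS medium.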

Assay [9] is described as follows: qHTS assay to identify small molecule antagonists of the TGF-beta/Smad signaling pathway - cell viability counter screen (AID 1346824; active means well fitted curve in the direction sought with a large enough effect in the repeat runs; an effect the other way counts as inactive or inconclusive; further: nearly all actives have a fitted effect of over 50% in size). The procedure, abridged:
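SBE-bla HEK 293T cells, incubated overnight, then compound plus 0.25 ng/mL TGF-beta1 (stock added) for 5 hr at 37 C. Viability was read in the same wells by CellTiter-Glo luminescence after 30 min at room temperature.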

Assay [10] is described as follows: qHTS assay to identify small molecule agonists of the TGF-beta/Smad signaling pathway - cell viability counter screen (AID 1346829; active means well fitted curve in the direction sought with a large enough effect in the repeat runs; an effect the other way counts as inactive or inconclusive; further: top concentration of the series differs between compounds; nearly all actives have a fitted effect of over 45% in size). In outline:
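Compound-treated SBE-bla HEK 293T cells (5 hr, 37 C) were assessed for viability with CellTiter-Glo in parallel with the reporter read.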

Inconclusive results are not listed. The source made the active and inactive calls. Unless noted, the call rests on the fitted dose curve.

Estrogen receptor (Homo sapiens), sequence (P03372 whole entry, looked up): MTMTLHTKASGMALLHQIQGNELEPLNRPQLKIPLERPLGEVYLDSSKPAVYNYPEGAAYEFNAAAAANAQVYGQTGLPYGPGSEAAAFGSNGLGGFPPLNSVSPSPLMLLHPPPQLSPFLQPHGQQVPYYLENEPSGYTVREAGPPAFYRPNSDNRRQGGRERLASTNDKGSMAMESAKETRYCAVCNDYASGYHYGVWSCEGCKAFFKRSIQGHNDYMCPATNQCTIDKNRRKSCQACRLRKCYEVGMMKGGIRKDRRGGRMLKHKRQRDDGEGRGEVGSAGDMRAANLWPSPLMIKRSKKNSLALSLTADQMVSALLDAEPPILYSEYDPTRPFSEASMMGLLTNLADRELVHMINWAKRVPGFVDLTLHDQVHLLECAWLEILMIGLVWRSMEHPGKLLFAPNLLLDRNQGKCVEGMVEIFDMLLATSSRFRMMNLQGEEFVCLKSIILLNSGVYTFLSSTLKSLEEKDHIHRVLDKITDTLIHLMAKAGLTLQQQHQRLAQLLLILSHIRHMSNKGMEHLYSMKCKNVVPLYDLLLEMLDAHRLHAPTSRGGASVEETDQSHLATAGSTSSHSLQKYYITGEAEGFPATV
Progesterone receptor (Homo sapiens), sequence (P06401 whole entry, looked up): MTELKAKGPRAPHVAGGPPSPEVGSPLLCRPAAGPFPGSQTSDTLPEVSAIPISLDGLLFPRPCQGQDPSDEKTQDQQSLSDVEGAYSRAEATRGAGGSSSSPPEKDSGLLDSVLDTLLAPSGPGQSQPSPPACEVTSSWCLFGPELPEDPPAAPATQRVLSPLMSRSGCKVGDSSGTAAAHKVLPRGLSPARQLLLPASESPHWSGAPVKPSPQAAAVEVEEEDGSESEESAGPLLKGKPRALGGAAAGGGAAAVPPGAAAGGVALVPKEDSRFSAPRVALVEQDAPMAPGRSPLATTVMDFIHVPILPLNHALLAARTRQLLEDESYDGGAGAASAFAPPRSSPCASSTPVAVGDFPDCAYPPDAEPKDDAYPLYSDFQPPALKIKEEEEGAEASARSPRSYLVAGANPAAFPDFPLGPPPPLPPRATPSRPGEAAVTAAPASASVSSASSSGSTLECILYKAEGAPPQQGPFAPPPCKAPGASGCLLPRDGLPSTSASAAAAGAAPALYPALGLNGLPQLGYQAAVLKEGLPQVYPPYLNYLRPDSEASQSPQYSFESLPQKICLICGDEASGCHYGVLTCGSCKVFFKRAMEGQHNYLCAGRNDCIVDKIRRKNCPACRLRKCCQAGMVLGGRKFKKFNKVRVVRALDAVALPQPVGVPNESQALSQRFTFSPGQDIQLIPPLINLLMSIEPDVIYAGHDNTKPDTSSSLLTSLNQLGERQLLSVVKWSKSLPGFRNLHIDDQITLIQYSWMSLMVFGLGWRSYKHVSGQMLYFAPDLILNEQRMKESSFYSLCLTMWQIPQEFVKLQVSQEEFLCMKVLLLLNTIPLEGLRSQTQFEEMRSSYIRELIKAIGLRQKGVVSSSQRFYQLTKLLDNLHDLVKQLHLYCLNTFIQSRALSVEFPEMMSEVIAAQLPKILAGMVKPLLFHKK

With `Cc1cccc(N)n1`, the Potency entry in [1], in [5], in [6] and in assay [8] was “inactive” throughout. Besides, the outcome in [2], in [3], in [4], in assay [7], in assay [9] and in [10] was inactive.

Take `CC(C)(O)c1ccc(C(C)(C)O)cc1`: the Potency entry in assay [1], in [5], in [6] and in [8] was “inactive” in each case. Further, the call in assay [2], in assay [3], in [4], in assay [7], in [9] and in assay [10] was inactive.

Turning to `CCCCCCCCCCCC(C)=O`, the Potency result in assay [1], in [5], in assay [6] and in assay [8] was “inactive” throughout. The result in assay [2], in assay [3], in [4], in [7], in [9] and in assay [10] was inactive.

For `CC[C@@]1(c2ccccc2)NC(=O)N(C)C1=O`, the Potency entry in [1], in assay [5], in assay [6] and in [8] was “inactive” each time. The result in assay [2], in assay [3], in assay [4] and in [7] was inactive.

Turning to `COCCCOc1cc(C[C@@H](C[C@H](N)[C@@H](O)C[C@H](C(=O)NCC(C)(C)C(N)=O)C(C)C)C(C)C)ccc1OC`, the Potency result in [1], in assay [5], in assay [6] and in assay [8] was “inactive” throughout. In addition, the call in assay [2], in assay [3], in [4], in [7], in assay [9] and in assay [10] was inactive.

With `Cc1cc(O)c(Cl)cc1C`, the Potency entry in assay [1], in [5], in assay [6] and in [8] was “inactive” in each case. Further, the call in [2], in assay [3], in assay [4], in assay [7] and in [9] was inactive.

For `Cc1cc(C)c(N)c(Cl)c1`, the Potency result in [1], in [5], in assay [6] and in assay [8] was “inactive” throughout. Besides, the result in assay [2], in [3], in assay [4], in assay [7] and in assay [9] was inactive.

Take `Cc1cc(=O)oc2cc(O[C@@H]3SC[C@@H](O)[C@H](O)[C@H]3O)ccc12`: the Potency result in assay [1], in [5], in [6] and in [8] was “inactive” each time. The compound was classed as inactive in [2], in assay [3], in [4], in assay [7], in assay [9] and in [10].

Take `CCCCN=C(N)N=C(N)N`: the Potency result in assay [1], in [5], in assay [6] and in [8] was “inactive” each time. Further, the compound was called inactive in assay [2], in assay [3], in [4], in assay [7] and in assay [9].

Turning to `CC(C)(O)CCCC1=CCC(C=O)CC1` (configuration not stated), the Potency entry in assay [1], in assay [5], in assay [6] and in assay [8] was “inactive” in each case. Besides, the result in assay [2], in assay [3], in [4], in assay [7], in assay [9] and in assay [10] was inactive.

Regarding `Nc1cc(S(=O)(=O)O)ccc1O`, the Potency result in assay [1], in assay [5], in assay [6] and in [8] was “inactive” each time. For the same compound, the call in assay [2], in [3], in assay [4], in assay [7], in assay [9] and in assay [10] was inactive.

Consider `CC(C)(C)C(=O)CC(=O)C(C)(C)C`, for which the Potency result in assay [1], in [5], in [6] and in [8] was “inactive” in each case. The compound was called inactive in assay [2], in assay [3], in assay [4], in [7], in [9] and in [10].

As to `CCOC(=O)CC`, the Potency entry in assay [1], in assay [5], in assay [6] and in [8] was “inactive” each time. For the same compound, the result in assay [2], in assay [3], in assay [4], in assay [7], in assay [9] and in assay [10] was inactive.

For `O=C(OOC(=O)c1ccccc1)c1ccccc1`, the Potency entry in assay [1], in assay [5], in assay [6] and in assay [8] was “inactive” throughout. The compound was called inactive in assay [2], in assay [3], in [4], in [7] and in [9].

Turning to `C/C=C(\C)C=O`, the Potency result in [1], in assay [6] and in assay [8] was “inactive” each time. Moreover, the result in assay [2], in assay [3], in [4], in [7], in assay [9] and in [10] was inactive. In addition, the Potency in assay [5] was 21.8 µM (active).

Take `CCc1ccc(CC)cc1`: the Potency result in assay [1], in assay [5], in assay [6] and in assay [8] was “inactive” in each case. Also, the compound was classed as inactive in [2], in assay [3], in assay [4], in [7], in assay [9] and in assay [10].

On to `C[C@@H]1CCC[C@H](C)N1CCCC(O)(c1ccccc1)c1ccccn1` (some centres not stated), for which the Potency entry in assay [1], in assay [5], in assay [6] and in [8] was “inactive” in each case. For the same compound, the result in assay [2], in assay [3], in assay [4], in assay [9] and in [10] was inactive.

`CCCCC(O)/C=C(C)/C=C/C=C/C(=O)N1CCCC1=O` (configuration not stated): the Potency result in assay [1], in [5] and in [6] was “inactive” in each case. In addition, the call in assay [2], in assay [3], in [4], in assay [7] and in [9] was inactive.

For the compound `CC(C)(C)c1ccc(C(=O)CCCCl)cc1`, the Potency in assay [1] is 7.5 µM (active). In addition, the call in assay [2], in assay [3], in assay [4], in [9] and in assay [10] was inactive. Also, the Potency entry in assay [5], in assay [6] and in [8] was “inactive” in each case.

For the compound `N[C@H]1C(O)O[C@H](CO)[C@@H](O)[C@@H]1O` (some centres not stated), the Potency entry in [1], in assay [5], in [6] and in [8] was “inactive” each time. Also, the result in assay [2], in [3], in assay [4], in assay [7] and in assay [10] was inactive.

In the case of `C[n+]1ccccc1/C=N/O`, the Potency entry in assay [1], in assay [5], in assay [6] and in [8] was “inactive” in each case. Moreover, the compound was classed as inactive in assay [2], in [3], in [4], in [9] and in assay [10].

Take `NNC(=O)OCc1ccccc1`: the Potency entry in assay [1], in assay [5], in assay [6] and in [8] was “inactive” each time. Besides, the call in assay [2], in [3], in [4], in [7], in assay [9] and in [10] was inactive.

On to `CC(C)(C)OC(=O)c1ccccc1C(=O)O`, for which the Potency entry in assay [1], in assay [5], in assay [6] and in assay [8] was “inactive” in each case. Also, the result in [2], in assay [3], in assay [4], in [9] and in [10] was inactive.

The values above are taken from PubChem BioAssay (Tox21).
